PNC assembly inh: perinucleolar compartment assembly inhibition; activity change (PNC), negative = inhibition, % at 10 µM; AID 2417; PC3M PTB-GFP, PNC prevalence imaging, 16 h; stronger effect = lower value; hit rate 3.1% among 140,000;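 active = readout at or below -70, meaning at least 70% loss of cells showing the perinucleolar compartment, a nuclear body marking cancer cells; inconclusive = readout between -30 and a set limit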;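 also: plate controls were DMSO wells for no effect and camptothecin positive control wells for full effect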
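Read-out is percentage of cells bearing a perinucleolar compartment, from automated 20x imaging of fixed, Hoechst-stained PC3M PTB-GFP cells. Cells were seeded 4 h, then exposed 16 h to compound (23 nl of library stock) in duplicate plates.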
ALDH1A1 block: ALDH1A1 (human) enzyme inhibition. Potency, µM (titrated, usually from 75.3 µM), for the others: top-dose activity, negative = inhibition, usual class: inhibitors. hit rate 7.3% among 220,000. AID 1030. Purified ALDH1A1, NADH fluorescence, propionaldehyde substrate;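 also: potency is read from the fitted curve at half-maximal effect; plate controls were no enzyme wells and a reference inhibitor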
Target sequence (P00352 whole entry, looked up): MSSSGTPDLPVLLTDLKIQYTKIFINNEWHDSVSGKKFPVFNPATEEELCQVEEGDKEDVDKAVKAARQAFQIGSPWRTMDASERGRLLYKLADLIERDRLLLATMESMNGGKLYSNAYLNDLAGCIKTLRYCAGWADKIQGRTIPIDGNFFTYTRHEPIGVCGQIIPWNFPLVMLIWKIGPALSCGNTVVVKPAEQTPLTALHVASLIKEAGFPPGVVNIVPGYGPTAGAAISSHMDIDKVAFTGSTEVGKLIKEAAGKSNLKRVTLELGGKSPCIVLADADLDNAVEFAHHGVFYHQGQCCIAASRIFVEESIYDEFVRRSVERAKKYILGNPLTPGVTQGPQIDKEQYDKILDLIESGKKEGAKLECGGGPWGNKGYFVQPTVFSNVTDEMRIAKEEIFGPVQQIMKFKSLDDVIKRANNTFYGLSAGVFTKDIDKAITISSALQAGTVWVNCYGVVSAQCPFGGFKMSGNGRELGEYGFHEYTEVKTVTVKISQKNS
LMNA splice mod: LMNA splicing modulation; HeLa LMNA splicing GFP/RFP minigene ratio, 48 h; Potency, µM (series often up to 46.1 µM), for inactives: at the highest dose ratio change, negative = inhibition, most hits filed as inhibitors; hit rate 0.01% among 200,000; AID 1487; active = well fitted inhibition curve with a large enough effect in the signal ratio, with a control signal flat, not every such curve was filed as active; inconclusive = small, poorly fitted or top-dose-only effect, or effect the other way, or a change in a side signal; the % refers to the signal ratio; also: potency is read from the fitted curve at half-maximal effect
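Read-out is the ratio of GFP to DsRed2 object intensity, acquired by 488 nm laser-scanning cytometry on HeLa lamin A-EGFP minigene reporter cells. Compound incubation 48 hrs at 37 °C in Opti-MEM with 2% FBS; DMSO 0.5% final.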
Luc counter: counter-screen: inhibitors of Kinase-Glo firefly luciferase; Q27757; Kinase-Glo luciferase, ATP luminescence, 8 min; Potency, µM (highest dose often 38.3 µM), for inactives: at the highest dose activity change, negative = inhibition, hits mostly inhibitors; hit rate 0.28% among 200,000; AID 1379; active = well fitted inhibition curve with a large enough effect; inconclusive = small, poorly fitted or top-dose-only effect; also: potency is read from the fitted curve at half-maximal effect; nearly all actives have a fitted effect of over 60% in size
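Recombinant Kinase-Glo luciferase, 10 uM ATP (linear range), luciferin; imidazole pH 7.2 / KCl / MgCl2 / Tween / BSA buffer; 8 min RT; luminescence.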
HPGD inh: blocks human HPGD enzyme activity; P15428; purified HPGD, NADH fluorescence kinetic, PGE2 substrate; Potency, µM, for the others: at the highest dose activity change, negative = inhibition, hits mostly inhibitors; hit rate 4.3% among 150,000; AID 894; also: potency is read from the fitted curve at half-maximal effect
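NADH formation kinetics: reaction with 30 uM PGE2 and 1 mM NAD+ (final), 20 nM enzyme, Tris-HCl pH 8 with Tween 20, after 15 min compound preincubation at room temperature. Fluorescence change, last versus first of five reads.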
Active calls of the source: *; [ ] = remark or other dose. Shown are actives, neighbours in structure and some others; about 10% of the full set was active somewhere. Unless noted, calls follow the shape of the dose curve; as a rule, active = well fitted inhibition curve with a large enough effect (not every such curve was filed as active); inconclusive = small, poorly fitted or top-dose-only effect, or another doubt; inactive = no such curve, though single readings can be large or run the other way. Unless noted, % is scaled to controls: 0 for no effect and ±100 for the full control effect.

Results for COc1ccc(NC(=O)CC2C(=O)NCCN2C(=O)c2ccccc2)cc1 (stereo not given) ?
ALDH1A1 block: -8%

How did Fc1ccc(Nc2ccnc(-c3ccc4c(c3)OCO4)n2)cc1 do in these assays?
ALDH1A1 block: -6%; LMNA splice mod: inconclusive

How did COCCNC(=S)Nc1ccc([N+](=O)[O-])cc1C do in these assays?
ALDH1A1 block: inconclusive; Luc counter: 6%

What do the screens show for `CCCN1C(=O)C(Cc2nc3ccccc3c(=O)n2C)c2ccccc21` (stereo not given)?
PNC assembly inh: 41; ALDH1A1 block: 0.28µM*; LMNA splice mod: 8%; Luc counter: -3%; HPGD inh: -6%

How did Cc1ccc(NC(=O)CSc2nc3ncccc3[nH]2)cc1F do in these assays?
LMNA splice mod: 6%[46 µM]

Results for COc1ccc(N(Cc2cccs2)C(=O)COc2ccc(C(C)C)cc2)cc1 ?
LMNA splice mod: -18%[46 µM]

Results for CS(=O)(=O)Cc1cc(Sc2ccccc2)nc(-c2ccncc2)n1 ?
ALDH1A1 block: 11µM*; LMNA splice mod: -10%[9.22 µM]; Luc counter: 1%

What do the screens show for `COc1ccccc1NC(=S)N(Cc1ccco1)Cc1cc2ccc(C)c(C)c2[nH]c1=O`?
PNC assembly inh: -84*; ALDH1A1 block: inconclusive; LMNA splice mod: inconclusive; Luc counter: 0%; HPGD inh: -15%

What do the screens show for `CCOC(=O)c1ccc(NC(=O)C2CCCO2)cc1` (stereo not given)?
PNC assembly inh: 25; ALDH1A1 block: -13%; LMNA splice mod: 1%; Luc counter: 2%; HPGD inh: 25µM*

Results for O=C(c1nn(Cc2ccccc2)c(=O)c2ccccc12)N1CCN(C/C=C/c2ccccc2)CC1 ?
PNC assembly inh: 37; ALDH1A1 block: 13µM*; LMNA splice mod: 11%; Luc counter: 0%; HPGD inh: -5%

What do the screens show for `COc1cccc(C2CC(C(F)(F)F)n3ncc(C(=O)NC(C)(C)C)c3N2)c1` (stereo not given)?
PNC assembly inh: -11; ALDH1A1 block: 1%; LMNA splice mod: 3%; Luc counter: 8%; HPGD inh: -14%

Results for CN(C)c1ccc(CC(=O)c2nc3ccccc3s2)cc1 ?
PNC assembly inh: -27; ALDH1A1 block: 7.1µM*; LMNA splice mod: 2%; Luc counter: -2%; HPGD inh: -8%

Results for COc1ccc(-c2oc3c(OC)c(OC)c(OC)c(O)c3c(=O)c2OC)cc1OC ?
ALDH1A1 block: -8%

Results for O=C1c2ccccc2C(=O)C12OC2c1cccc2ccccc12 (stereo not given) ?
PNC assembly inh: inconclusive; ALDH1A1 block: 1µM*; LMNA splice mod: -10%; Luc counter: -1%; HPGD inh: inconclusive

How did COc1cccc(C(=O)Nn2c(C)nnc2-n2nc(C)cc2C)c1 do in these assays?
PNC assembly inh: -100*; ALDH1A1 block: 2%; LMNA splice mod: -1%; Luc counter: -1%; HPGD inh: -9%

Results for Cc1ccc(-n2c(=S)[nH]c3nc4c(cc3c2=O)COC(C)(C)C4)cc1 ?
PNC assembly inh: -20; ALDH1A1 block: inconclusive; LMNA splice mod: -1%; Luc counter: 0%; HPGD inh: -1%

What do the screens show for `N#Cc1cccc(-c2ccc3ncnc(N4CCNCC4)c3c2)c1`?
ALDH1A1 block: -2%; LMNA splice mod: 0%

How did C=CCSc1nc2ccccc2n1S(=O)(=O)c1ccc(C)cc1 do in these assays?
PNC assembly inh: inconclusive; ALDH1A1 block: 2%; LMNA splice mod: -14%; Luc counter: -1%; HPGD inh: -3%

How did C=CCNc1nc(Cl)ncc1F do in these assays?
PNC assembly inh: -119*; ALDH1A1 block: 17%; LMNA splice mod: -1%; Luc counter: 8%; HPGD inh: -3%

Results for Clc1ccc(CN2CCC(Cc3ccccc3)CC2)cc1 ?
PNC assembly inh: -17; ALDH1A1 block: inconclusive; LMNA splice mod: -6%; Luc counter: 0%; HPGD inh: -12%

Results for COc1ccc2[nH]cc(CCNc3nc(-c4ccccc4CN(C)C)nc4ccccc34)c2c1 ?
ALDH1A1 block: inconclusive; LMNA splice mod: inconclusive; Luc counter: 0%; HPGD inh: -18%

How did Cc1cccc(/C=C(\c2nc3ccccc3[nH]2)S(=O)(=O)c2ccccc2)c1 do in these assays?
PNC assembly inh: -82*; ALDH1A1 block: 22%; LMNA splice mod: inconclusive; Luc counter: 4%; HPGD inh: -23%
